ChEMBL document CHEMBL4513216, “Probing the Open Global Health Chemical Diversity Library for Multistage-Active Starting Points for Next-Generation Antimalarials” (ACS Infect Dis, 2020)
Screen size: about 69,000 compounds; about 8,600 (12%) showed an effect of 50% or more. The list comes from a sample in which strong results are over-represented; it also holds similar structures and randomly drawn compounds.

system: Plasmodium berghei; experiment: Screen against P. berghei liver stage (PbLuc), transformed with Luciferase, at 10uM; assay type: functional, HepG2; settings: tested at 10 uM

Q: For Cc1ccc(CN2CCOC(c3cnccn3)C2)s1 (configuration not stated), which INHIBITION is on record?
A: 16.82%

Q: Which INHIBITION does the source give for Cc1n[nH]cc1CNCC(O)c1ccc(F)c(F)c1 (configuration not stated) here?
A: 1.24%

Q: How did the INHIBITION turn out when Cc1nccn1-c1cc(CNC(=O)NCC2CCCO2)ccn1 (configuration not stated) was run?
A: -2.33%

Q: For CN(C)c1cc(CNc2ccc(S(=O)(=O)C(C)(C)C)nc2)ccn1, which INHIBITION is on record?
A: -1.35%

Q: CNc1nc(C2CCCCN2C(=O)C(C)(C)OC)nc2c1CN(C)CC2 (configuration not stated) was tested. Which INHIBITION did it give?
A: 38.2%

Q: For CC(NC(=O)NCc1ccccn1)c1cccs1 (configuration not stated), which INHIBITION is on record?
A: -5.26%

Q: Which INHIBITION does the source give for Cn1cc(CN2CCCC(CCc3c(F)cccc3F)C2)cn1 (configuration not stated) here?
A: 30.5%

Q: For Cc1ccc(NC(=O)c2ccc(=O)n(CC(=O)Nc3nccs3)n2)cc1, which INHIBITION is on record?
A: 42.7%

Q: For CCNc1cc2c(nn1)CCN(C(=O)c1ccnc(-n3ccnc3)c1)C2, which INHIBITION is on record?
A: 54.15%

Q: For CCc1nnc2n1CCN(CC(O)CN1CCC(C)CC1)C2 (configuration not stated), which INHIBITION is on record?
A: 30.3%

Q: With c1ccc(-c2cc(CN3C[C@H]4CC[C@@H](C3)N(CC3CC3)C4)on2)cc1 as the compound, how does the INHIBITION read?
A: 48.2%

Q: Which INHIBITION does the source give for CN(C)c1cncc(C2CCCN2S(=O)(=O)c2cn(C)cn2)n1 (configuration not stated) here?
A: 32.8%

Q: With CC(C)OCCN1CCC(Nc2ncccn2)CC1 as the compound, how does the INHIBITION read?
A: 55.9%

Q: With Cc1nc(COCc2cnc3n2CCN(C2CCC2)C3C)cs1 (configuration not stated) as the compound, how does the INHIBITION read?
A: -12.6%

Q: Which INHIBITION does the source give for CS(=O)(=O)N1Cc2ccccc2CC2(CCN(Cc3ccccn3)C2)C1 (configuration not stated) here?
A: 40%

Q: Cc1ccccc1C(=O)NC1CCN(Cc2ncc(C(C)(C)C)o2)CC1 was tested. Which INHIBITION did it give?
A: 66.1%

Q: COc1ccc(-c2nc(CNC3CCc4nc(C)nn4C3)no2)cc1 (configuration not stated) was tested. Which INHIBITION did it give?
A: 56.6%

Q: Which INHIBITION does the source give for O=C(NCCNc1ncccn1)N1CCCC1 here?
A: -0.113%

Q: Cc1ccc(O)c(C(=O)N2CCOCC2c2c(C)nn(C)c2C)c1 (configuration not stated) was tested. Which INHIBITION did it give?
A: -57.4%

Q: Which INHIBITION does the source give for COc1ccc(NC(=O)Cn2cc(-c3ccccc3)ncc2=O)cn1 here?
A: 44.9%

Q: With Cc1cccc2c1cnn2CCCNC(=O)C1CC1 as the compound, how does the INHIBITION read?
A: 66.5%

Q: NCCc1cc(N2CCOCC2)nc(NC2CC2)n1 was tested. Which INHIBITION did it give?
A: 18.25%

Q: Which INHIBITION does the source give for CCn1ccnc1CN1CCCN(C(=O)c2csc(C)n2)CC1 here?
A: -1.55%

Q: How did the INHIBITION turn out when Cc1ccc(S(=O)(=O)N2CCC(Cn3cc(C(C)(C)N)nn3)CC2)s1 was run?
A: 61.8%

Q: For CN(Cc1noc(C2CC2)n1)C1CCN(CCc2cnn(C)c2)C1 (configuration not stated), which INHIBITION is on record?
A: 11.2%

Q: Which INHIBITION does the source give for NC(=O)COc1cccc(C(=O)N2CCCC(n3cccn3)C2)c1 (configuration not stated) here?
A: 20.1%

Q: Cc1cc(NCCc2cnccn2)nc(-c2ccccc2O)n1 was tested. Which INHIBITION did it give?
A: 17.5%

Q: Which INHIBITION does the source give for CC(C)(C)c1coc([C@@H]2COCCN2Cc2c[nH]cn2)n1 here?
A: 62.8%

Q: For COCCNC(=O)[C@H]1C[C@@H]2CCN(c3ncccn3)C[C@H]2O1, which INHIBITION is on record?
A: -56.7%

Q: Which INHIBITION does the source give for Cc1cccc(N2CC[C@@H]3[C@@H](CO[C@H]3CNS(C)(=O)=O)C2)n1 here?
A: -39.4%

Q: O=C(C1CCOC1)N1CCC2(CC1)COCCN(Cc1ccncc1)C2 (configuration not stated) was tested. Which INHIBITION did it give?
A: 1.94%

Q: CCc1c(C)nc(C)nc1N1CCC(NCCSc2nnnn2C)CC1 was tested. Which INHIBITION did it give?
A: 36.2%

Q: For CC1c2ncc(Cn3cccn3)n2CCN1Cc1ccc(F)cc1 (configuration not stated), which INHIBITION is on record?
A: 54.8%

Q: Which INHIBITION does the source give for CN(C)c1ccc(NC(=O)c2ccnn2C)nc1 here?
A: -62.7%

Q: How did the INHIBITION turn out when Cn1ccc(C(=O)N2CCC(Cc3cccc4ncccc34)C2)n1 (configuration not stated) was run?
A: 23.4%

Q: Cc1nc(-c2cccs2)ccc1C(=O)N1CCN(CCO)CC1 was tested. Which INHIBITION did it give?
A: 27.6%

Q: How did the INHIBITION turn out when CCn1cc(NC(=O)C2CCN(Cc3nc(C)c(C)s3)CC2)cn1 was run?
A: 55.6%

Q: For COCCOc1cc(C)ccc1NC(=O)N(C)Cc1cnn(C)c1, which INHIBITION is on record?
A: -58%

Q: For CC(c1ccc(F)c(F)c1)N(C)CCS(=O)(=O)CCC(N)=O (configuration not stated), which INHIBITION is on record?
A: 41.5%

Q: Which INHIBITION does the source give for CCN(CC)c1ccc(C(=O)N2CCC(c3nc(C)no3)CC2)cn1 here?
A: 30.25%

Q: With O=C(NCCCN1CCOCC1)C(OC1CCCC1)c1ccccc1 (configuration not stated) as the compound, how does the INHIBITION read?
A: -12.1%

Q: COCCNC(=O)c1ccc(NCc2c(C)noc2C)cc1Cl was tested. Which INHIBITION did it give?
A: 2.03%

Q: How did the INHIBITION turn out when O=C(O)C1CCCN1c1nc(C2CC2)cc(C(F)(F)F)n1 (configuration not stated) was run?
A: 14.3%

Q: For COc1cccc(N2CCN(CC(O)c3ccc(C)cc3)CC2)c1 (configuration not stated), which INHIBITION is on record?
A: 17.4%

Q: CC1CCC(NC(=O)CNC2(c3cccc(Br)c3)CCOCC2)CC1 (configuration not stated) was tested. Which INHIBITION did it give?
A: -7.46%

Q: How did the INHIBITION turn out when CC(C)(C)c1cn2c(n1)C(CNCc1ccccn1)CCC2 (configuration not stated) was run?
A: 56.5%

Q: COCC1CN(Cc2ccc3c(c2)OCO3)Cc2ncn(C)c21 (configuration not stated) was tested. Which INHIBITION did it give?
A: 38.2%

Q: How did the INHIBITION turn out when Cc1cnn(C2CCCN(C(=O)c3cc(C4CC4)on3)C2)c1 (configuration not stated) was run?
A: 59%

Q: CCC(Nc1nnnn1-c1ccccc1)C(=O)Nc1ccccc1C (configuration not stated) was tested. Which INHIBITION did it give?
A: -19.1%

Q: For COc1ccc(-n2nc(C)c(C(C)=O)c2C)cc1C(N)=O, which INHIBITION is on record?
A: -17.5%

Q: Which INHIBITION does the source give for Fc1ccc(C2(CNCCc3cccs3)CCOC2)cc1 (configuration not stated) here?
A: 63.1%

Q: How did the INHIBITION turn out when Cc1nc(CN2CCn3cc(CNC(=O)C4CCC4)nc3C2)cs1 was run?
A: -3.1%

Q: CCC(=O)NCCNC(=O)c1nn(C)c(C)c1Cl was tested. Which INHIBITION did it give?
A: -23%

Q: Which INHIBITION does the source give for Cc1ccc(C(=O)NCCNc2ncccc2C#N)c(=O)[nH]1 here?
A: -58.7%

Q: COc1ccccc1C1CNCCN1C(C)=O (configuration not stated) was tested. Which INHIBITION did it give?
A: 9.98%

Q: With CCn1nc(C)c(CNC(=O)NCC(C)(O)c2ccc(C)o2)c1C (configuration not stated) as the compound, how does the INHIBITION read?
A: -8.5%

Q: Which INHIBITION does the source give for Cc1cc(CN2Cc3ccccc3CC2c2nnc(C)o2)no1 (configuration not stated) here?
A: 7.67%
